In the library only some 3.1% were active in any assay of this set; here they are far more common.
PLK1 PBD block – blocks phosphopeptide binding to human PLK1 polo-box domain | P53350 | Plk1 PBD binding of FITC phosphopeptide, fluorescence polarization | Potency, µM, inactives show max response, negative = inhibition, hits mostly inhibitors | 2.8% of 360,000 active; further: potency means the concentration at half of the fitted maximal effect; series mostly up to about 57 µM; on the % scale 0 is the no-effect control and ±100 the full control effect; nearly all actives have a fitted effect of over 65% in size
VDR inhibitor – inhibitors of human vitamin D receptor. Potency, µM, without a hit: max response, negative = inhibition, most hits filed as inhibitors. VDR-SRC2-3 peptide fluorescence polarization, 2 h. AID 504847. P11473. 0.93% of 400,000 active; further: potency means the concentration at half of the fitted maximal effect; on the % scale 0 is the no-effect control and ±100 the full control effect
Target sequence (P11473 whole entry, looked up): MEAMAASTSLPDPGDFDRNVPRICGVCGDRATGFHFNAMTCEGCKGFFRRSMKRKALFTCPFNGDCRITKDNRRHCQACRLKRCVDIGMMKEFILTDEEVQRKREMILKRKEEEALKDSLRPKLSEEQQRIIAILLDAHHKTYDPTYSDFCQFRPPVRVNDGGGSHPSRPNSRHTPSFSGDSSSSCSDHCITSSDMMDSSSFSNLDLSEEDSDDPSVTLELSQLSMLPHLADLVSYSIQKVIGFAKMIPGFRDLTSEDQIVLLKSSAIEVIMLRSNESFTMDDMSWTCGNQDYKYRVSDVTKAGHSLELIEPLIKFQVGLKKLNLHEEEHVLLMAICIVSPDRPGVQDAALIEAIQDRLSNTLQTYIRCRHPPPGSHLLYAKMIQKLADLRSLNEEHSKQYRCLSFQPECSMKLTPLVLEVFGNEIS
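Signal is fluorescence polarization, reporting how far test compounds block the interaction of VDR with the SRC2-3 coregulator peptide after a 2 h room-temperature incubation.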
Pin1 inh – blocks the human prolyl isomerase Pin1 | Q13526 | Pin1 FP peptide displacement, HiFluor488, 10 min | Potency, µM (titrated, usually from 115 µM), for inactives: top-dose activity, negative = inhibition, most hits filed as inhibitors | 0.009% of 390,000 active | AID 504891; active means well fitted inhibition curve with a large enough effect in the polarisation, with a control signal flat, not every such curve was filed as active; inconclusive means small, poorly fitted or top-dose-only effect, or effect the other way, or a change in a side signal; inactive means no such curve, though single readings can be large or run the other way; the % refers to the polarisation; further: potency means the concentration at half of the fitted maximal effect; on the % scale 0 is the no-effect control and ±100 the full control effect
Target sequence (Q13526 whole entry, looked up): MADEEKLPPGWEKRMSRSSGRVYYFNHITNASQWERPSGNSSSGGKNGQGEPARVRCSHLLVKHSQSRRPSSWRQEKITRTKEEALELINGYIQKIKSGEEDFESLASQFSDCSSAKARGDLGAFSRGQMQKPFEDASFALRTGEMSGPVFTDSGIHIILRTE
S-ASM inh – inhibitors of human secretory acid sphingomyelinase; P17405; placental ASM, HMU-PC fluorogenic substrate, 60 min; Potency, µM (doses to about 57.5 µM), inactives show at the top dose activity change, negative = inhibition, actives largely listed as inhibitors; 0.006% of 340,000 active; AID 504937; further: potency means the concentration at half of the fitted maximal effect
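Fluorescence read-out (Ex 386 nm, Em 447 nm) after stopping the reaction at pH 10. Enzyme: ASM from human placenta; substrate HMU-PC0, 9 uM final; 60 min, 37 °C. Compound preincubation 10 min, ambient temperature.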
TDP1 block – TDP1 (human) enzyme inhibition. 0.28% of 350,000 active. Q9NUW8. Potency, µM (series often up to 130 µM), for inactives: at the highest dose activity change, negative = inhibition, most hits filed as inhibitors. recombinant TDP1, AlphaScreen DNA substrate cleavage; further: potency means the concentration at half of the fitted maximal effect; on the % scale 0 is the no-effect control and ±100 the full control effect; nearly all actives have a fitted effect of over 40% in size
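Signal: AlphaScreen proximity between streptavidin donor and anti-FITC acceptor beads on intact substrate. Reaction: Tdp1 1 nM, substrate 15 nM final, 5 min RT after 15 min compound preincubation.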
Tb PFK block – T. brucei PFK enzyme inhibition; T. brucei PFK, ADP-Glo luminescence; 0.17% of 330,000 active; Potency, µM (highest dose often 57.5 µM), for the others: at the highest dose activity, negative = inhibition, hits mostly inhibitors; AID 485367; O15648;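 further: potency means the concentration at half of the fitted maximal effect; 0% = uninhibited 1x PFK enzyme wells and -100% = no-enzyme wells; nearly all actives have a fitted effect of over 60% in size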
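ADP-Glo luminescence quantified ADP after 45 min at room temperature, with 1.25 nM T. brucei PFK, 0.1 mM ATP and 0.5 mM fructose-6-phosphate in pH 8.0 TEA buffer. qHTS titrations up to 57 µM; curves classified by quality.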
USP1 UbRho – USP1-UAF1 deubiquitinase inhibition validated; 50% of 50 active; Ub-Rhodamine cleavage, fluorescence kinetic read; shares compounds with VDR inhibitor; Potency, µM (highest dose often 56.8 µM), for the others: at the highest dose activity change, negative = inhibition, most hits filed as inhibitors
VDR inh confirm – confirmation of human vitamin D receptor inhibitors; shares compounds with VDR inhibitor; VDR-coactivator inhibition assay, qHTS confirmation; Potency, µM, usual class: inhibitors; 89% of 840 active; further: potency means the concentration at half of the fitted maximal effect
VDR FP fluor – confirmation of human VDR-coactivator binding inhibitors, fluorescein label; shares compounds with VDR inhibitor; VDR-coactivator binding, fluorescein fluorescence polarization; Potency, µM (top dose mostly 57.1 µM), without a hit: at the highest dose activity change, negative = inhibition, usual class: inhibitors; 48% of 840 active; further: potency means the concentration at half of the fitted maximal effect
VDR bla – inhibits human VDR in beta-lactamase reporter cells; 23% of 840 active; AID 602202; VDR beta-lactamase reporter cells, FRET ratio; cells co-treated with VDR agonist LG190178; shares compounds with VDR inhibitor; Potency, µM (series often up to 46.1 µM), without a hit: at the top dose activity change, negative = inhibition, usual class: inhibitors; further: potency means the concentration at half of the fitted maximal effect; on the % scale 0 is the no-effect control and ±100 the full control effect
VDR cytotox – counter-screen for vitamin D receptor inhibitors: cytotoxicity | cytotoxicity counter-screen, cell viability, qHTS | Potency, µM (doses to about 48.3 µM), for inactives: at the highest dose activity change, negative = cytotoxicity, most hits filed as cytotoxic | shares compounds with VDR inhibitor | 18% of 840 active;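 further: potency means the concentration at half of the fitted maximal effect; plate controls were DMSO for no effect and high-concentration cycloheximide for full effect; nearly all actives have a fitted effect of over 75% in size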
Active calls of the source: *; [ ] = remark or other dose. Unless noted, the call rests on the fitted dose curve; in most records, active means well fitted curve in the direction sought with a large enough effect; inconclusive means small, poorly fitted or top-dose-only effect, or another doubt; inactive means no such curve, though single readings can be large; an effect the other way counts as inactive or inconclusive.

For Cc1ccc(C(=O)/C=C/c2cc(Br)cc(Br)c2O)o1 the results were PLK1 PBD block 26.7µM*, VDR inhibitor 8.91µM*, Pin1 inh 18.9%, S-ASM inh -10.9%, Tb PFK block 0.0%, VDR inh confirm 3.77*, VDR FP fluor inconclusive, VDR bla inconclusive and VDR cytotox -17.1%.
`Cc1sc(NC(=O)COc2ccccc2)c(C#N)c1C` gave PLK1 PBD block 7.52µM*, VDR inhibitor 50.1µM*, Pin1 inh 0.0%, S-ASM inh -1.1%, TDP1 block 0.0%, Tb PFK block -20.2%, VDR inh confirm 23.8*, VDR FP fluor inconclusive, VDR bla 14.4% and VDR cytotox -0.5%.
Screening O=C(NNS(=O)(=O)c1ccccc1[N+](=O)[O-])c1ccc(F)cc1 returned PLK1 PBD block -3.3%, VDR inhibitor -4.5%, Pin1 inh -0.1%, S-ASM inh inconclusive, TDP1 block -3.0% and Tb PFK block 0.6%.
`CCn1cc(S(=O)(=O)c2ccc(C)cc2)[nH]c1=O` gave PLK1 PBD block -1.3%, VDR inhibitor -2.3%, Pin1 inh 2.7%, S-ASM inh -0.7%, TDP1 block 2.3% and Tb PFK block -1.3%.
For COc1cc(NC(=O)c2cccc(Cl)c2)c(OC)cc1NC(=O)CN1CCOCC1 the results were PLK1 PBD block -4.0%, VDR inhibitor -4.3%, Pin1 inh 3.6%, S-ASM inh -7.8%, TDP1 block 1.0% and Tb PFK block -0.7%.
`O=C(Cc1ccc(Cl)cc1)Nc1cccc(S(=O)(=O)Nc2ccccc2F)c1` gave PLK1 PBD block -11.9%, VDR inhibitor -5.4%, Pin1 inh 1.6%, S-ASM inh -9.3%, TDP1 block 3.5% and Tb PFK block -18.4%.
Oc1ccc(N=C/C=C/c2cccc(Br)c2)cc1-c1nc2ccccc2s1 was read as PLK1 PBD block inconclusive, VDR inhibitor inconclusive, Pin1 inh -5.4%, S-ASM inh 6.5%, TDP1 block 0.0%, Tb PFK block -0.4%, VDR inh confirm 8.91*, VDR FP fluor 22.4µM*, VDR bla 18.4µM* and VDR cytotox inconclusive.
O=C(CCS(=O)(=O)c1nc(-c2ccc3c(c2)OCO3)cc(C(F)(F)F)n1)Nc1ccc(F)c(Cl)c1 was read as VDR inhibitor 8.91µM*, Pin1 inh inconclusive, TDP1 block 5.9%, VDR inh confirm 7.08*, VDR FP fluor 7.94µM*, VDR bla 23.1µM* and VDR cytotox inconclusive.
Screening CCc1ccc2c(c1)/C(=C/C(=O)c1cccs1)C(=O)N2 returned PLK1 PBD block inconclusive, VDR inhibitor 25.1µM*, Pin1 inh -4.3%, S-ASM inh -24.1%, TDP1 block 9.5%, Tb PFK block -12.1%, VDR inh confirm 15*, VDR FP fluor 8.91µM*, VDR bla inconclusive and VDR cytotox inconclusive.
Screening NCCCC[C@H](NC(=O)[C@H](Cc1c[nH]c2ccccc12)NC(=O)[C@H](CC(=O)O)NC(=O)[C@H](Cc1cnc[nH]1)NC(=O)[C@H](CO)NC(=O)[C@H](Cc1c[nH]c2ccccc12)NC(=O)[C@H](Cc1cnc[nH]1)NC(=O)[C@@H]1CCC(=O)N1)C(=O)N1CCC[C@H]1C(=O)NCC(N)=O returned VDR inhibitor -3.3% and TDP1 block 13.4%.
For Cc1cccc2c1NC(=O)/C2=C\C(=O)c1cccs1 the results were PLK1 PBD block -27.3%, VDR inhibitor inconclusive, Pin1 inh 43.6%, S-ASM inh -1.4%, TDP1 block 4.7%, Tb PFK block -5.7%, VDR inh confirm 6.31*, VDR FP fluor 8.91µM*, VDR bla 23.1µM* and VDR cytotox 29.9µM*.
`O=C(/C=C/c1cccc([N+](=O)[O-])c1)c1ccc2c(c1)OCCO2` gave PLK1 PBD block -24.4%, VDR inhibitor inconclusive, Pin1 inh 4.3%, S-ASM inh 11.7%, TDP1 block 4.7%, Tb PFK block -0.6%, VDR inh confirm 12.6*, VDR FP fluor 12.6µM*, VDR bla inconclusive and VDR cytotox inconclusive.
Cc1noc(C)c1COc1ccc(C(=O)Nc2ncccc2O)cc1 was read as PLK1 PBD block -0.7%, VDR inhibitor 9.9%, Pin1 inh 2.0%, S-ASM inh -0.2% and Tb PFK block 28.6%.
For C=CCC1C=CC(Oc2ccc(F)cc2C)C(CO)O1 (stereo not drawn) the results were TDP1 block 2.6%[21 µM].
`CC(C)Nc1nc(NC(C)C)nc(NS(=O)(=O)c2ccc(N)cc2)n1` gave PLK1 PBD block -8.5%, VDR inhibitor 2.1%, Pin1 inh -7.3%, S-ASM inh 4.9%, TDP1 block 2.6% and Tb PFK block 7.3%.
`[O-]/[N+](=C\c1ccccc1)c1ccc(Br)cc1` gave PLK1 PBD block 15µM*, VDR inhibitor 25.1µM*, Pin1 inh 0.5%, S-ASM inh -1.4%, TDP1 block 9.3%, Tb PFK block -18.6%, VDR inh confirm 3.77*, VDR FP fluor inconclusive, VDR bla 6.8% and VDR cytotox 7.6%.
Screening CC(=O)N1CC(C)Sc2ccc(S(=O)(=O)NCc3ccc(F)cc3)cc21 (stereo not drawn) returned PLK1 PBD block -11.4%, VDR inhibitor 8.0%, Pin1 inh -1.8%, S-ASM inh -0.2%, TDP1 block 0.0% and Tb PFK block -2.0%.
For CN1CCC2(CC1)N=C(c1ccc(F)cc1)C(=S)N2C(=O)c1ccccc1 the results were PLK1 PBD block inconclusive, VDR inhibitor 44.7µM*, Pin1 inh -1.9%, S-ASM inh -0.6%, TDP1 block 8.2%, Tb PFK block 0.0%, VDR inh confirm 18.9*, VDR FP fluor inconclusive, VDR bla 0.7% and VDR cytotox inconclusive.
COC(=O)N1C2CC3(C)C=C(C)OC1(C)C3c1ccccc12 (stereo not drawn) was read as TDP1 block 8.6%[12.3 µM].

Compound activity: PubChem BioAssay, National Center for Advancing Translational Sciences (NCATS)
